The text below walks through data of PMC11062922 (Nature Chemical Biology, 2023).

Read-outs that look alike come from different tables or passages of the source.

The test system of one assay is PRKCZ. Set-up: species or system human, MV4-11 + K-562 + COLO205 + SK-N-BE2 + OVCAR-8. The note with it: read-out: apparent Kd; compound concentrations:100 nM and 1000 nM (sheet 'Samples'); n = 1.
In assay [1] the test system is PTK2. Set-up: species or system human, MV4-11 + K-562 + COLO205 + SK-N-BE2 + OVCAR-8. The note with it: read-out: apparent Kd; compound concentrations: 100 nM and 1000 nM (sheet 'Samples'), CATDS: 1; n = 1.
In a further assay the test system is SMC2. Set-up: species or system human, MV4-11 + K-562 + COLO205 + SK-N-BE2 + OVCAR-8. The note with it: read-out: apparent Kd; compound concentrations: 100 nM and 1000 nM (sheet 'Samples'), CATDS: 0.46661242360410599; n = 1.
A further assay has as its system SIK2. Set-up: species or system human, MV4-11 + K-562 + COLO205 + SK-N-BE2 + OVCAR-8. The note with it: read-out: apparent Kd; compound concentrations: 100 nM and 1000 nM (sheet 'Samples'), CATDS: 1; n = 1.
The subject of another assay is PRKX;PRKY. Set-up: species or system human, MV4-11 + K-562 + COLO205 + SK-N-BE2 + OVCAR-8. The note with it: read-out: apparent Kd; compound concentrations: 100 nM and 1000 nM (sheet 'Samples'), CATDS: 0.167379705383528; n = 1.
The test system of the next assay is PRKD2. Set-up: species or system human, MV4-11 + K-562 + COLO205 + SK-N-BE2 + OVCAR-8. The conditions noted are these: read-out: apparent Kd; compound concentrations:100 nM and 1000 nM (sheet 'Samples'); n = 1.
Another assay deals with PRKD3. Set-up: species or system human, MV4-11 + K-562 + COLO205 + SK-N-BE2 + OVCAR-8. The note with it: read-out: apparent Kd; compound concentrations:100 nM and 1000 nM (sheet 'Samples'); n = 1.
Another assay deals with RABL3. Set-up: species or system human, MV4-11 + K-562 + COLO205 + SK-N-BE2 + OVCAR-8. The conditions noted are these: read-out: apparent Kd; compound concentrations:100 nM and 1000 nM (sheet 'Samples'); n = 1.
A further assay relates to TGFBR1. Set-up: species or system human, MV4-11 + K-562 + COLO205 + SK-N-BE2 + OVCAR-8. The conditions noted are these: read-out: apparent Kd; compound concentrations:100 nM and 1000 nM (sheet 'Samples'); n = 1.
A further assay has as its system TGFBR2. Set-up: species or system human, MV4-11 + K-562 + COLO205 + SK-N-BE2 + OVCAR-8. The note with it: read-out: apparent Kd; compound concentrations:100 nM and 1000 nM (sheet 'Samples'); n = 1.
The test system of a further assay is TNIK. Set-up: species or system human, MV4-11 + K-562 + COLO205 + SK-N-BE2 + OVCAR-8. The conditions noted are these: read-out: apparent Kd; compound concentrations:100 nM and 1000 nM (sheet 'Samples'); n = 1.
In the next assay the test system is T1, DJA1.
T1 construct: gene DNAJA1
The note with it: read-out: apparent Kd; compound concentrations:100 nM and 1000 nM (sheet 'Lestaurtinib' of Supplementary Table 1),run:Lestaurtinib_02482_R2,Plate:MR011; n = 1.

A further assay has as its system PIK3CG. The note with it: read-out: apparent Kd; compound concentrations:100 nM and 1000 nM (sheet 'Lestaurtinib' of Supplementary Table 1),run:Lestaurtinib_02487_R1,Plate:MR012; n = 1.
The test system of a further assay is PIM1. The note with it: read-out: apparent Kd; compound concentrations:100 nM and 1000 nM (sheet 'Lestaurtinib' of Supplementary Table 1),run:Lestaurtinib_02487_R1,Plate:MR012; n = 1.
The next assay deals with PIP4K2C. The conditions noted are these: read-out: apparent Kd; compound concentrations:100 nM and 1000 nM (sheet 'Lestaurtinib' of Supplementary Table 1),run:Lestaurtinib_02487_R1,Plate:MR012; n = 1.
The next assay relates to PKN3. The note with it: read-out: apparent Kd; compound concentrations:100 nM and 1000 nM (sheet 'Lestaurtinib' of Supplementary Table 1),run:Lestaurtinib_02487_R1,Plate:MR012; n = 1.
The test system of a further assay is PRKCQ. The conditions noted are these: read-out: apparent Kd; compound concentrations:100 nM and 1000 nM (sheet 'Lestaurtinib' of Supplementary Table 1),run:Lestaurtinib_02487_R1,Plate:MR012; n = 1.
The test system of assay [2] is PTK2. The note with it: read-out: apparent Kd; compound concentrations:100 nM and 1000 nM (sheet 'Lestaurtinib' of Supplementary Table 1),run:Lestaurtinib_02487_R1,Plate:MR012; n = 1.
The next assay deals with PTK6. The conditions noted are these: read-out: apparent Kd; compound concentrations:100 nM and 1000 nM (sheet 'Lestaurtinib' of Supplementary Table 1),run:Lestaurtinib_02487_R1,Plate:MR012; n = 1.
The test system of another assay is RIPK2. The conditions noted are these: read-out: apparent Kd; compound concentrations:100 nM and 1000 nM (sheet 'Lestaurtinib' of Supplementary Table 1),run:Lestaurtinib_02487_R1,Plate:MR012; n = 1.

`O=C(Nc1n[nH]c2cc(-c3cccs3)ccc12)C1CC1` [SB-731284]: the potency estimated from few doses in the assay with PRKCZ is 1.85 µM.
As for `COc1cc2c(cc1Nc1nc(Nc3cccc(F)c3C(N)=O)c3cc[nH]c3n1)N(C(=O)CN1CCN(C(C)C)CC1)CC2` [GSK1751853A], the potency estimated from few doses in the assay on PTK2 [1] was 1.21 µM.
Turning to `N#Cc1ccc(C(=O)c2cnn(-c3ccc(F)cc3)c2N)cc1` [RO1153198-000], in the assay on SMC2, the potency estimated from few doses was 2.04 µM.
`NS(=O)(=O)c1cccc(-c2cc3ccncc3cc2OCc2ccccc2)c1` [GSK980961A]: in the assay on SIK2, the potency estimated from few doses was 1.6 µM.
In the case of `CC1=C(C(=O)Nc2cc3cn[nH]c3cc2F)C(c2ccc(C(F)(F)F)cc2)CC(=O)N1` (centres unmarked) [GSK429286A], the potency estimated from few doses in the assay on PRKX;PRKY is 2 µM.
In the case of `Cc1cccc(-c2n[nH]cc2-c2ccc3ncccc3n2)n1` [GW786460X], the potency estimated from few doses in the assay with PRKD2 was 0.465 µM; with PRKD3, 0.64 µM; in the assay with RABL3, 1.26 µM; in the assay with TGFBR1, 0.00139 µM; in the assay with TGFBR2, 0.112 µM; in the assay on TNIK it was 1.72 µM.
Consider Lestaurtinib, for which the potency estimated from few doses was 1.33 µM in the assay with DJA1; 1.57 µM in the assay with PIK3CG; 0.86 µM with PIM1; 0.0865 µM in the assay on PIP4K2C; 0.755 µM with PKN3; 2.17 µM with PRKCQ. Also, the results for the potency estimated from few doses in the assay on PTK2 [2], in the assay on PTK6 and in the assay with RIPK2 were 0.345 µM, 0.533 µM and 0.81 µM, respectively.
